Rows were chosen to be rich in hits. Some 20% of all compounds tested hit in one or more screens of this group.
Cycloheximide cs = counter-screen for Shiga toxin inhibitors: cycloheximide protein synthesis inhibition | cell reporter, cycloheximide protein synthesis inhibition counterscreen | max response, % | 300,000 tested, 12% active; in the data active = max response mostly above about 13%, no sharp cut-off; inactive = mostly below about 14%; also: read at 38.3 µM for the half of the compounds with a filed dose; 0% is about no effect
Pf growth 96h = inhibits malaria parasite growth, 96 h; Potency, µM (highest dose often 28.7 µM), for the others: top-dose activity change, negative = inhibition, actives largely listed as inhibitors; 320,000 tested, 6.9% active; AID 504834; P. falciparum luciferase reporter growth, 96 h; also: potency is read from the fitted curve at half-maximal effect; % is scaled to controls: 0 for no effect and ±100 for the full control effect
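Readout is luminescence from an integrated firefly luciferase in P. falciparum. Red cells, 2% hematocrit and 0.05% parasitemia final, were cultured with compound through two parasite generations (96 hours) at 37 C, 5% CO2.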
Pf growth 48h = inhibits P. falciparum growth in the first generation, 48 h; AID 504832; Potency, µM (top dose mostly 28.7 µM), without a hit: at the highest dose activity change, negative = inhibition, most hits filed as inhibitors; P. falciparum luciferase growth in erythrocytes, 48 h; 310,000 tested, 5.9% active; also: potency is read from the fitted curve at half-maximal effect; % is scaled to controls: 0 for no effect and ±100 for the full control effect
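Growth was read as firefly luciferase luminescence after a 48 h, 37 C, 5% CO2 exposure of compounds to reporter-bearing P. falciparum cultures (0.1% parasitemia, 2% hematocrit final) in Albumax-supplemented RPMI 1640.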
HCMV inh = blocks human cytomegalovirus replication; HFF cells, HCMV-luciferase reporter, 72 h; hits give low values; activity change, negative = inhibition, % at 57.5 µM; 410,000 tested, 4.5% active; AID 1259415; in the data active = activity change below about -60%; inconclusive = no clear call, values can overlap the other calls; inactive = above about -39%; also: % is scaled to controls: 0 for no effect and ±100 for the full control effect
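HFF cells seeded 16 h at 37C, treated with compounds, infected with luciferase-reporter HCMV at MOI 1 PFU/cell; luciferase read at 72 h post infection, normalized to buffer-only and Salinomycin controls.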
Shiga toxin inh = blocks Shiga toxin action in Vero cells | Vero cells, Shiga toxin protein synthesis inhibition reporter | inhibition, % at 38.7 µM | 290,000 tested, 9.2% active | AID 2315; in the data active = inhibition mostly above about 28%, no sharp cut-off; inactive = mostly below about 43%; also: 0% is about no effect
Active calls of the source: *; i = inactive; ? = inconclusive; nt = not tested or not shown. Unless noted, calls follow the shape of the dose curve; as a rule, active = well fitted inhibition curve with a large enough effect; inconclusive = small, poorly fitted or top-dose-only effect, or another doubt; inactive = no such curve, though single readings can be large or run the other way.

SMILES	Cycloheximide cs	Pf growth 96h	Pf growth 48h	HCMV inh	Shiga toxin inh
CCC(=O)Nc1ccc(NC(=O)c2ccco2)cc1	25*	-4%	146%	-2	57*
O=C(Cc1ccc(NC(=O)C2CCN(C(=O)c3ccccc3)CC2)cc1)Nc1cccc(C(=O)N2CCCCC2)c1	nt	nt	nt	11	nt
CCOC(=O)/C(=C\Nc1cccc(OCc2ccccc2)c1)NC(=O)c1ccccc1	nt	nt	nt	-60*	nt
COC(=O)[C@@]1(Cc2ccc(F)cc2)[C@H]2c3cc(C(=O)N4CCCC4)n(Cc4ccc(C(F)(F)F)nc4)c3C[C@H]2CN1C(=O)c1ccccc1	-6	2.1µM*	?	5	-3
COc1ccc(CNCCC(c2ccc(OC(C)C)cc2)c2ccccc2OC)cc1OC (stereo unspecified)	-9	?	13µM*	-98*	-4
COC(=O)[C@]12CCCCC=C1N(Cc1ccco1)C(=O)[C@H](CC(=O)NCc1cccc3ccccc13)C2	nt	nt	nt	4	nt
O=C(Nc1ccccc1NC(=O)c1ccco1)c1ccco1	4	nt	0%	10	-5
CCCc1c(-c2cccc(F)c2)ncn1Cc1ccccc1OC	nt	nt	nt	-16	nt
CCCCOc1ccc(-c2nc(/C=N/c3nccs3)c(O)o2)cc1	2	45%	15%	-32	2
Cc1cc(C2=NNC(=NCCc3ccccc3)SC2)c(C)n1-c1c(C)n(C)n(-c2ccccc2)c1=O	-4	?	6.6µM*	-32	14
Cc1ccc(CN2C(=O)c3ccccc3Sc3ccc(C(=O)OCc4ccco4)cc32)cc1	nt	nt	nt	-17	nt
O=C(NNC(=S)NCc1ccccc1)c1cccnc1	4	2.1µM*	?	72	7
Cc1cc(N2CCCCC2)nc2ccc(NC(=O)CCC(=O)NCCC(C)C)cc12	35*	?	nt	74	49*
N=C1c2c(cc(=O)n3c2[nH]c2ccccc23)CN1CCN1CCOCC1	9	?	?	2	18
O=C(Nc1ccccn1)c1ccc(NC(=O)c2ccco2)cc1	40*	?	204%	34	71*
N#Cc1ccc(S(=O)(=O)N2CCN(CN3C(=O)CC4(CCCC4)C3=O)CC2)cc1	nt	nt	nt	57	nt
Cn1c(=NC(=O)C(C)(C)C)sc2cccc(F)c21	13	7%	11%	-25	58*
COc1ccc(-c2nnc(SCC(=O)Nc3ncc(C(F)(F)F)cc3Cl)n2CC(C)C)cc1	15*	29%	-1%	16	-7
Cc1[nH]c2ccccc2c1C(=O)CSc1nc2ncc(Cl)cc2[nH]1	-2	-28%	9%	-62*	-2
O=C(CCCN1C(=O)/C(=C/c2ccccc2OC(F)F)SC1=S)Nc1cccnc1	nt	nt	nt	-65*	nt
COC(=O)Cn1c(C2CC(=O)N(c3c(C)cccc3C)C2)nc2ccccc21 (stereo unspecified)	nt	nt	nt	3	nt
Cc1ccc(OCc2nc3ccccc3n2CCOc2ccc(Cl)cc2)cc1	nt	nt	nt	-36	nt
O=C(Nc1cc(C(F)(F)F)ccc1-n1cncn1)c1ccc(-c2ccccc2)cc1	5	?	nt	-39	6
Fc1ccc(NCc2nnc3n2CCCCC3)cc1Cl	nt	nt	nt	7	nt
COc1ccc(/C=C2\CCC(C3CCCC3)C2=O)cc1Cn1nc(C)cc1C (stereo unspecified)	9	?	28%	3	20
SMILES	Cycloheximide cs	Pf growth 96h	Pf growth 48h	HCMV inh	Shiga toxin inh
Cc1ccc(Nc2nc(C)cs2)cc1	54*	?	262%	6	125*
COc1ccccc1NC(=O)c1cc(C)nc2ccccc12	-3	-12%	10%	20	-2
COc1cccc(/C=C2/CN(C)CC3=C2OC(N)=C(C#N)C3c2cccc(OC)c2)c1 (stereo unspecified)	-1	?	13µM*	9	1
COc1cc(NC(=O)c2ccccc2[N+](=O)[O-])ccc1NC(=O)C(C)C	-3	9.3µM*	7%	-20	-6
O=C(c1ccco1)N1CCN(c2ncnc3scc(-c4ccc(F)cc4)c23)CC1	-3	?	?	24	-15
CCc1c(C)sc2c1CCN(Cc1ccccc1)C2c1ccccc1 (stereo unspecified)	nt	nt	nt	-102*	nt
COc1cccc(NC(=O)CCN2CCN(c3ccccc3F)CC2)c1	-2	12µM*	18%	-26	28
CC1CC(O)CC(C)(C)C1 (stereo unspecified)	nt	-24%	-7%	nt	nt
CN(C(=O)c1ccc2c(=O)n3c(nc2c1)CCCCC3)c1cccc(Cl)c1	18*	?	-19%	-11	23
CC(=O)c1ccc(-c2cc([C@H]3[C@H]4C=CC[C@@H](C)[C@@H]4C(=O)N3Cc3ccccc3)ccc2F)cc1	-5	?	12µM*	12	1
NC(=O)CSc1ncnc2c1oc1ccccc12	4	-1%	nt	31	-2
Cc1ccc2c(c1)nnn2C1CCN(S(=O)(=O)c2ccc(C(=O)N3C(C)CCCC3C)cc2)CC1 (stereo unspecified)	2	?	?	-73*	-17
CC1CCN(c2ccc(NC(=S)NC(=O)c3ccc(-c4cccc([N+](=O)[O-])c4)o3)cc2)CC1	-1	nt	4.7µM*	-19	13
O=C(CSc1nnc(CNC(=O)c2ccco2)o1)Nc1ccccc1	-6	26%	13%	-13	-7
CSCC[C@H](NC(=O)[C@@H]1Cc2ccccc2CN1)C(=O)Nc1cccc(C)c1	16	-14%	-23%	-1	29
O=C(NNc1c(F)c(F)cc(F)c1F)C1CCN(S(=O)(=O)c2ccccc2F)CC1	nt	nt	nt	36	nt
CC1(C(=O)NS(=O)(=O)c2ccccc2Cl)CCN1C(=O)c1ccco1 (stereo unspecified)	nt	nt	nt	7	nt
CCN1CCN(c2ccc(NC(C)=O)cc2Cl)CC1	1	?	0%	29	7
Cc1cccc(NC(=S)N(CCCN2CCOCC2)Cc2ccco2)c1	-2	15%	?	15	-11
Cc1ccc(C)c(-c2cc(C(=O)Nc3nccs3)c3ccccc3n2)c1	11	1.9µM*	?	-71*	2
CCCCCC(=O)N[C@@H](c1ccccc1)[C@@H](O)C(=O)O[C@H]1C[C@@]2(O)[C@@H](OC(=O)c3ccccc3)C3[C@](C)(C(=O)[C@H](OC(C)=O)C(=C1C)C2(C)C)[C@@H](O)C[C@H]1OC[C@@]31OC(C)=O (stereo partly specified)	-1	?	?	?	3
Cc1cccc(OCC(=O)N2CCN(C(=O)Cc3ccccc3)CC2)c1	1	28%	11%	-7	-8
CCCNC(=O)c1cc(C2CCCN(C(=O)C3CCCCC3)C2)on1 (stereo unspecified)	nt	nt	nt	-23	nt
O=C(Nc1ccc(S(=O)(=O)N2CCOCC2)cc1)c1cccc(Br)c1	-1	-12%	-18%	-23	-2
Cc1cc(NC(=O)c2cc(CC(C)C)on2)no1	43*	13%	82%	6	81*
SMILES	Cycloheximide cs	Pf growth 96h	Pf growth 48h	HCMV inh	Shiga toxin inh
Cc1nn(CCCC(=O)Nc2cccnc2Cl)c(C)c1[N+](=O)[O-]	6	?	-2%	8	24
Cc1ccc(S(=O)(=O)N2CCC(=O)N([C@H](COCc3ccc(C(F)(F)F)cc3)C(C)C)CC2)cc1	nt	nt	nt	45	nt
COc1cccc(-c2nnc3n2N=C(c2ccc(OC)cc2OC)CS3)c1	12	nt	nt	nt	-5
N#Cc1ccccc1OCC(=O)N(C1CCCCC1)C1CCS(=O)(=O)C1 (stereo unspecified)	nt	0%	-1%	-8	nt
Cc1ccc(C(=O)Nc2nnc(SCC(=O)N3CCCc4ccccc43)s2)cc1	33*	-67%	?	-20	49*
COC(=O)c1cc(NCc2cccs2)ccc1N1CCOCC1	1	8.3µM*	-6%	33	31
